SW480 rerep – induces DNA re-replication in SW480 colon adenocarcinoma cells; Potency, µM (doses to about 46.1 µM), usual class: activators; AID 624297; SW480 DNA re-replication, Hoechst DNA content imaging, 48 h; hit rate 1.8% among 340,000; note: nearly all actives have a fitted effect of over 55% in size
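Cells (250 per well) received 23 nL compound or DMSO by pin tool and were kept 48 hr at 37 C, 5% CO2. Nuclei were then stained with Hoechst for 40 min and scanned for DNA content.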
Giardia killer – kills Giardia lamblia; Giardia lamblia trophozoite viability; hit rate 0.15% among 340,000; AID 540267; activity change, % at 7.66 µM, hits read low; in the data active = activity change below about -80%; inconclusive = between about -30% and that limit;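 note: parasites exposed to compound for two days anaerobically before the ATP read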
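Luminescent ATP signal served as the viability read-out, measured 15-30 min after adding ATP detection reagent to trophozoites that had been incubated with compounds for 48 hrs at 37 deg C anaerobically at 100 cells/well.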
uPA generation – inhibitors of cell surface uPA generation; hit rate 0.31% among 330,000; Potency, µM (highest dose often 38.3 µM), actives largely listed as inhibitors; cell surface uPA generation assay, qHTS; active = well fitted inhibition curve with a large enough effect; inconclusive = small, poorly fitted or top-dose-only effect; inactive = no such curve, though single readings can be large or run the other way; tested in mouse RAW 264.7 cells; note: nearly all actives have a fitted effect of over 55% in size
MCF10A rereplic – induces DNA re-replication in MCF 10a normal breast cells. MCF 10A DNA re-replication, Hoechst nuclear intensity, 48 h. Potency, µM (titrated, usually from 46.1 µM), hits mostly activators. hit rate 2.9% among 350,000; note: nearly all actives have a fitted effect of over 50% in size
Each line names hits and unclear results; the compound was inactive in the other large screens. Compounds with a hit are over-represented: about 4.3% of the library has one in this group of screens. Unless noted, calls come from the whole dose curve; as a rule, active = well fitted activation curve with a large enough effect; inconclusive = small, poorly fitted or top-dose-only effect; inactive = no such curve, though single readings can be large or run the other way.

COc1ccccc1-c1c(C#N)c(N)nc2c1CCc1ccccc1-2	SW480 rerep 20.6µM, MCF10A rereplic inconclusive
CCOC(=O)C1CCCN1C(=O)C1(NC(C)=O)CCCC1 (stereo unspecified)	none
CCc1ccc(C(=O)CCC(=O)Nc2cccc(S(=O)(=O)N3CCCCC3)c2)cc1	SW480 rerep inconclusive, MCF10A rereplic inconclusive
COc1ccc(/C=C/C(=O)c2ccc3c(c2)OCCO3)cc1[N+](=O)[O-]	SW480 rerep 12µM, MCF10A rereplic 3.7µM
CC1CN(C(=O)COC(=O)c2ccc(N(C)C)cc2)CC(C)O1 (stereo unspecified)	MCF10A rereplic inconclusive
CCOc1ccccc1N1C(=O)CC(Sc2n[nH]c(-c3ccccc3)n2)C1=O (stereo unspecified)	SW480 rerep inconclusive, MCF10A rereplic 15µM
COC(=O)CC[C@H](N)C(=O)O	none (no result: Giardia killer, uPA generation)
CCN(CC)c1ccc(/C=C(\C#N)c2ccccn2)cc1	SW480 rerep 14.6µM, Giardia killer inconclusive, MCF10A rereplic 23.1µM
CCN(CC)CCCNC(=S)N(Cc1cccnc1)Cc1cc2cc(C)ccc2[nH]c1=O	none
CS(=O)(=O)c1ccc(Cl)c(NC(=O)CN2CCN(S(=O)(=O)/C=C/c3ccccc3)CC2)c1	none
O=C(N/N=C/c1ccc2ncccc2c1)c1cc(-c2cccs2)nc2ccccc12	uPA generation inconclusive, MCF10A rereplic 5.8µM
N/C(=C\C(=O)c1cc(Cl)ccc1O)C(Cl)(Cl)Cl	SW480 rerep 10µM, MCF10A rereplic 12µM
CCCCn1cnc2c(SCc3ccccc3Cl)nc(N)nc21	SW480 rerep inconclusive, MCF10A rereplic 16.4µM
CC(C)C[C@H](NC(=O)c1nc[nH]c1C(=O)NC1CCN(C(=O)OC(C)(C)C)CC1)C(=O)OC(C)(C)C	MCF10A rereplic 13µM
CN(Cc1cccs1)C(=O)c1ccc(Cl)c(S(=O)(=O)N2CCCCCC2)c1	MCF10A rereplic inconclusive
NC(=O)c1nsc(C(=O)N(Cc2ccco2)C(C(=O)NCc2ccc(F)cc2)c2ccc(O)cc2)c1N (stereo unspecified)	none
Cc1cc(C)c(OCC(=O)N/N=C/c2ccc3c(c2)OCO3)c(C)c1	SW480 rerep inconclusive, MCF10A rereplic 2.91µM
Cc1cc(NC(=O)c2ccc3c(c2)OCCO3)no1	SW480 rerep inconclusive, Giardia killer -80, MCF10A rereplic inconclusive
Cc1ccc(C(=O)/C=C/c2c[nH]c3ccccc23)cc1	none
O=C(Nc1nc2c(s1)CN(Cc1ccccc1)CC2)c1cccc(S(=O)(=O)N2CCc3ccccc32)c1	SW480 rerep 16µM, MCF10A rereplic 10µM
O=C(NCc1ccco1)C1CC(c2ccccc2O)=NO1 (stereo unspecified)	MCF10A rereplic inconclusive
COc1ccccc1C(N)=S	none
CCCN(C(=O)CSc1nnc2ccccn12)C1CCS(=O)(=O)C1 (stereo unspecified)	none
Cc1cc(NCc2ccccn2)n2ncc(-c3ccc(Cl)cc3)c2n1	SW480 rerep inconclusive
COc1cccc(CN(C)C(=O)c2cccc(S(=O)(=O)Nc3cccc(C)c3)c2)c1OC	none
CCOC(=O)CN1C(=O)C(O)(CC(=O)c2ccco2)c2ccccc21 (stereo unspecified)	MCF10A rereplic inconclusive
Nc1nonc1-n1nnc(C(=O)N/N=C/c2ccc(OCc3ccc(F)cc3)cc2)c1COc1ccccc1	SW480 rerep 15µM, MCF10A rereplic inconclusive
Cc1cc2c(c(C)c1CCO[C@@H]1O[C@H](CO)[C@@H](O)[C@H](O)[C@H]1O)C(=O)[C@@H](C)[C@@H]2O	MCF10A rereplic 18.4µM
COc1ccc(NC(=O)CCS(=O)(=O)c2ccccc2Cl)cc1S(=O)(=O)Nc1ccc(Cl)cc1	SW480 rerep inconclusive, uPA generation inconclusive, MCF10A rereplic 16.4µM
CC(C(O)C12CC3CC(CC(C3)C1)C2)N1CCCCC1 (stereo unspecified)	MCF10A rereplic inconclusive
COc1ccc(-c2ccc3c(c2)S(=O)(=O)c2cccc(C(=O)O)c2C3=O)cc1OC	none
COc1ccccc1Nc1nc(Cl)c(C=O)s1	MCF10A rereplic 20.6µM
O=C(N/N=C/c1cccnc1)c1cc(-c2cccs2)nc2ccccc12	SW480 rerep inconclusive, MCF10A rereplic inconclusive
CCOc1cc(/C=C2/C(=O)ON=C2C)ccc1OCc1ccc(F)cc1	SW480 rerep 18µM, MCF10A rereplic inconclusive
Cc1ccc(C(=O)NC2CCc3ccccc3C2=O)cc1 (stereo unspecified)	none
N#C/C(N=Nc1ccccc1O)=N\Nc1ccccc1O	uPA generation inconclusive, MCF10A rereplic inconclusive
CN(Cc1ccccc1F)Cc1cc(=O)oc2cc(O)c(Cl)cc12	SW480 rerep inconclusive, MCF10A rereplic 5.8µM
CCc1ccc2c(c1)/C(=C/C(=O)c1cccs1)C(=O)N2	SW480 rerep 9.2µM, MCF10A rereplic inconclusive
Cc1ccc2oc(-c3cccc(NC(=O)Cc4cccs4)c3)nc2c1	MCF10A rereplic 15µM (no result: uPA generation)
Cn1c(SCc2c(F)cccc2Cl)nnc1-c1cccs1	SW480 rerep inconclusive, MCF10A rereplic 6.5µM
O=C1C=CC(=O)N1c1ccc(OC(F)F)cc1	SW480 rerep 23µM, MCF10A rereplic inconclusive
Cc1cccc(C(=O)NC2=NCCS2)c1	SW480 rerep 6.51µM, MCF10A rereplic inconclusive
Nc1c(C(=O)NCC2CCCO2)c2nc3ccccc3nc2n1-c1ccccc1 (stereo unspecified)	SW480 rerep inconclusive, MCF10A rereplic inconclusive
CC(C)(C)CC(C)(C)c1ccc(O)c(-n2nc3ccccc3n2)c1	MCF10A rereplic 27µM (no result: Giardia killer, uPA generation)
O=C(c1ccc(Cl)c(Cl)c1)c1cc(-c2ccccn2)c(N2CCOCC2)s1	MCF10A rereplic 21µM
Cc1ccc2c(c1)COc1c3ccc(C(=O)N[C@@H](C)CO)cc3nn1-2	uPA generation 4.5µM
CC(=O)[C@@H]1[C@@H]2C(=O)N(Cc3ccccc3)C(=O)[C@@H]2C2c3ccccc3C=CN21 (stereo partly specified)	MCF10A rereplic 5.8µM
CN1N=C2c3ccccc3CCCC2C1c1ccc(F)cc1 (stereo unspecified)	SW480 rerep 20.6µM, MCF10A rereplic inconclusive
COC(=O)c1c(-c2ccc(N(C)C)cc2)sc2ccc(OC)cc12	SW480 rerep 15µM, MCF10A rereplic inconclusive
O=c1cnnc(N/N=C/c2ccccn2)[nH]1	SW480 rerep inconclusive, MCF10A rereplic inconclusive
Nc1c(C(=O)NC23CC4CC(CC(C4)C2)C3)sc2nc3c(c(C(F)(F)F)c12)CCC3	SW480 rerep inconclusive, MCF10A rereplic 1.6µM
CCCc1cc(NCCN(C)C)n2c(nc3ccccc32)c1C#N	none
CCn1cc(/C=C/c2cc[n+](C)cc2)c2ccccc21	SW480 rerep inconclusive, MCF10A rereplic 16µM
COc1cc(OC)cc(-c2c(C#Cc3ccsc3)c3cc(-c4ccc5cc[nH]c5c4)ccc3n2C)c1	none
Cc1ccc(-c2csc(/C=C3\SC(C)C(=O)N3CC(=O)Nc3ccccc3F)n2)cc1 (stereo unspecified)	MCF10A rereplic 18.4µM
COc1cccc(OC)c1OCCCN1CCOCC1	none
CC1(C)C=Cc2cc(-c3coc4cc(O)cc(O)c4c3=O)cc(O)c2O1	MCF10A rereplic 15µM
CCC(CC)=N/N=C/c1c(O)n(CC)c2cc(C3=NNC(=O)CC3)ccc12	none
CCc1ccc(NC(=O)C2CCN(S(=O)(=O)c3c(C)noc3C)CC2)cc1	none
C=CC(=O)O	none (no result: Giardia killer, uPA generation)
COc1ccc(NC(=O)Cn2nnc(-c3ccccc3NC(=O)c3ccco3)n2)cc1	SW480 rerep inconclusive, MCF10A rereplic 10µM

Assay outcomes from PubChem BioAssay.
